Common to all, as to assay: NCI-60 one-dose screen, 48 h (100 = growth as untreated, 0 = no growth, -100 = all killed)
Details in all cases: 10 µM unless noted

Assay [1] relates to T-47D breast.
The subject of assay [2] is BT-549 breast.
Assay [3] relates to MDA-MB-435 melanoma.
For assay [4], the system named is SW-620 colon.
In assay [5] the test system is MCF7 breast.
The subject of assay [6] is HCT-116 colon.
The subject of assay [7] is HCC-2998 colon.
The subject of assay [8] is KM12 colon.

This is part of a sample that, as a whole, favours compounds with a hit. Of some 83,000 tested, about 20% had one in any assay.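 The test compound was applied at a single concentration to cells in 96-well plates for 48 hours, and percent growth was recorded.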 A number with no mark means an inactive call. Activity calls are given as the source filed them. Rule for the calls: active = growth percent below 10; inactive = the rest.

Turning to `COc1cc(C(=O)/C=C/c2sc(Cl)nc2Cl)cc(OC)c1OC`, the growth in assay [1] was 28.2%; in assay [2], 86.2%; in assay [3] it was 98.5%; in assay [4], -61% (active); in assay [5] it was -68.1% (active); in assay [6], -54.3% (active). Besides, the growth is -58.3% (active) in assay [7] and 28.4% in assay [8].
As to `CN1CCN(c2ccc(-c3ccc4ncc(C#N)c(Nc5ccc(F)c(Cl)c5)c4c3)cn2)CC1`, the growth in assay [1] is 60.8%; in assay [2] it was 60.3%; in assay [3] it was 81.6%; in assay [4] it was 53.4%; in assay [5], 66.9%; in assay [6] it was 32.8%. Moreover, the values for the growth in assay [7] and in assay [8] were 68.9% and 80.7%, respectively.
With `C(=N/Nc1ncnc2nc[nH]c12)/c1ccccn1`, the growth in assay [1] is 30.2%; in assay [2], 54.7%; in assay [3] it was 39.5%; in assay [4] it was 36.8%; in assay [5], 22.9%; in assay [6], 28.1%. Further, the growth was 28.2% in assay [7] and 36.3% in assay [8].
Regarding `Cc1nc2ccccc2n1-c1ncnc2c1CC(C)c1ccccc1N2C` (stereo not given), the growth in assay [1] was 72.1%; in assay [2], 92.3%; in assay [3], 8.87% (active); in assay [4], 68%; in assay [5], 61.8%; in assay [6], 96.2%. Moreover, the growth was 90% in assay [7] and 73.6% in assay [8].
On to `CN1CCN(c2ccc(-c3cc4c(Nc5ccc(F)c(Cl)c5)ncnn4c3)cn2)CC1`, for which the growth was 96.2% in assay [1]; 105% in assay [2]; 96.1% in assay [3]; 40.4% in assay [4]; 77.4% in assay [5]; 1.89% (active) in assay [6]. Moreover, the figures for the growth in assay [7] and in assay [8] were 98.6% and 93.7%, respectively.
For `NS(=O)(=O)c1ccc(N=Nc2ccc(-c3nn4cc(-c5ccccc5)nc4s3)cc2)cc1`, the growth in assay [1] was 87.6%; in assay [2] it was 84.8%; in assay [3] it was 101%; in assay [4], 96.2%; in assay [5] it was 94%; in assay [6], 88.8%. The growth in assay [7] is 104%; in assay [8], 95.7%.
For `N#Cc1c(-c2ccccc2)nc(SCC(=O)Nc2nc(-c3ccc(Cl)cc3)cs2)[nH]c1=O`, the growth in assay [1] was 81.8%; in assay [2], 93.6%; in assay [3], 99.6%; in assay [4], 113%; in assay [5], 91.7%; in assay [6], 81.8%. The results for the growth in assay [7] and in assay [8] were 81.5% and 103%, respectively.
As to `CCc1ccccc1-n1c(N)c(C#N)c(-c2ccc(Cl)cc2)c(C#N)c1=O`, the growth in assay [1] was 101%; in assay [2], 173%; in assay [3], 119%; in assay [4], 102%; in assay [5], 103%; in assay [6], 103%. The growth is 107% in assay [7] and 95.8% in assay [8].
In the case of `Cc1ccc(-c2nc(N3CCN(C(=O)Nc4ccc(Cl)c(C(F)(F)F)c4)CC3)c3ccccc3n2)cc1`, the growth in assay [1] is 70.3%; in assay [2], 93.6%; in assay [3], 79.7%; in assay [4], 84.8%; in assay [5] it was 62%; in assay [6], 67.5%. Besides, the growth in assay [7] is 85.3%; in assay [8] it was 82.9%.
`C=C(C)C1CCC2(C)OC2C1` (stereo not given): the growth was 117% in assay [1]; 99.3% in assay [2]; 98.2% in assay [3]; 110% in assay [4]; 105% in assay [5]; 109% in assay [6]. Further, the growth was 114% in assay [7] and 115% in assay [8].
With `Cc1ccc(C2CC(c3ccc(Nc4ccnc5cc(Cl)ccc45)cc3)=NN2C=O)cc1` (stereo not given), the growth is 38.3% in assay [1]; 56.8% in assay [2]; 16.3% in assay [3]; 68% in assay [4]; 35.2% in assay [5]; 57.6% in assay [6]. In addition, the growth was 53.2% in assay [7] and 50.2% in assay [8].
In the case of `CN(C)c1ccc(/C=N\Nc2cc(=O)[nH]c3ccc(Cl)cc23)cc1`, the growth in assay [1] is 81.7%; in assay [2], 85.5%; in assay [3], 105%; in assay [4], 86%; in assay [5] it was 81%; in assay [6] it was 88.4%. Further, the growth in assay [7] and in assay [8] was 104% in each case.
For the compound `O=C(Cc1ccc2c(c1)OCCO2)Nc1nc2ccc(F)cc2s1`, the growth in assay [1] was 93.6%; in assay [2] it was 89.6%; in assay [3], 104%; in assay [4], 104%; in assay [5], 92.2%; in assay [6], 101%. Besides, the growth in assay [7] is 122%; in assay [8], 108%.
As for `O=c1ccn(Cc2cn(-c3c4ccccc4nc4ccccc34)nn2)c(=O)[nH]1`, the growth is 38% in assay [1]; 100% in assay [2]; 99.4% in assay [3]; 93% in assay [4]; 36.4% in assay [5]; 92.4% in assay [6]. For the same compound, the growth in assay [7] was 90.5%; in assay [8], 104%.
On to `CC(C)(C)NC(=O)C(OC(=O)c1cccc(Cl)c1)c1ccc(Cl)cc1` (stereo not given), for which the growth in assay [1] was 96.8%; in assay [2], 82.9%; in assay [3], 107%; in assay [4] it was 103%; in assay [5] it was 95.8%; in assay [6], 74.7%. Moreover, the growth is 107% in assay [7] and 100% in assay [8].

The values above are taken from PubChem BioAssay (NCI).
